Here are results for six compounds from PubChem BioAssay (NCATS).

The target of assay [1] is Lysosomal acid glucosylceramidase (Homo sapiens) (UniProt P04062). In words: Glucocerebrosidase-p2 (AID 348; in the data active = potency below about 10 µM; note: potency is the fitted concentration of half-maximal effect). The conditions noted are these: purified GBA, blue fluorogenic substrate, 40 min. Put shortly: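 Normal human glucocerebrosidase (0.2 nM) with blue fluorogenic substrate (80 uM final) in citrate/phosphate pH 5.9 with 10mM sodium taurocholate, 0.01% tween-20; 40 min RT, NaOH/glycine stop; fluorescence Ex 365/Em 440; AC50 from a titration from 0.6 nM upwards.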
Sequence of Lysosomal acid glucosylceramidase (Homo sapiens) (P04062 whole entry, looked up): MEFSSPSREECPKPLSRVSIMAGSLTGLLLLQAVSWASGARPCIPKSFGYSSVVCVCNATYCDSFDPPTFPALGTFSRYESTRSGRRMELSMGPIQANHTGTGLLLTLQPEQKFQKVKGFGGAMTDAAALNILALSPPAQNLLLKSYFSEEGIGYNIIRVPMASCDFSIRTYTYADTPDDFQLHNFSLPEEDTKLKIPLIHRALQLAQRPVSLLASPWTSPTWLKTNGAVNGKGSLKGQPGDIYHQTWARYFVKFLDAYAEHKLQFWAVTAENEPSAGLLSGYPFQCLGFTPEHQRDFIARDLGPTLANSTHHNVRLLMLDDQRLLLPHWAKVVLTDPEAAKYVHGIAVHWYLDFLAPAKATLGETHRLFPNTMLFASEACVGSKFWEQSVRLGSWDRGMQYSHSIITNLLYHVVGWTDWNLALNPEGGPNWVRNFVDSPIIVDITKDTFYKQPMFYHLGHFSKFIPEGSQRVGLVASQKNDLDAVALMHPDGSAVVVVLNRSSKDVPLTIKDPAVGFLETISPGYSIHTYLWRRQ

Assay [2] is described as follows: AP1 Signaling Pathway (AID 357).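 Note: ME-180 reporter cells stimulated with EGF at its EC50 level; % is set by controls: 0 for no effect and ±100 for the full control effect.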 The conditions noted are these: ME-180 AP-1-bla reporter, EGF-induced, beta-lactamase ratio, 5 h; at 7.69 µM (top of the series) unless noted. A digest of the protocol: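 First, ME-180 AP-1-bla cells were cultured overnight at 37 °C in low-serum Opti-MEM. Next, titrated compounds with EC50 EGF were incubated 5 hours. Finally, CCF4 was added for 2.5 hours and the 460/530 nm ratio recorded.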

Assay [3] has as its target Cytochrome P450 1A2 (Homo sapiens) (UniProt P05177). In words: p450-cyp1a2 (AID 410; calls by dose curve; note: potency is the fitted concentration of half-maximal effect). The conditions noted are these: recombinant CYP1A2, luciferin-ME demethylation, luminescence; series mostly up to 11.4 µM. A digest of the protocol: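 20nM CYP1A2, 100uM Luciferin-ME (=Km), 100mM KPO4; cpd 10 min RT; +NADPH regen, 60 min RT; stop/detect 20 min; luminescence. Normalized to furafylline 57 uM = full inhibition.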

Assay [4] is described as follows: NFAT Signaling Pathway (AID 444).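 Note: carbachol stimulus at about its EC50 of 1 µM final; % is set by controls: 0 for no effect and ±100 for the full control effect.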 The settings on record: Jurkat NFAT-bla M1, carbachol, beta-lactamase ratio, 5 h; at 7.69 µM (top of the series) unless noted. A digest of the protocol:
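Jurkat cells carrying an NFAT-driven β-lactamase reporter and co-transfected muscarinic M1 receptor were treated with compound plus carbachol (1 uM final, an EC50 level) for 5 h at 37 °C. CCF4 loading followed for 1 h at RT; 460/530 nm ratio gave %activity.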

A short description of assay [5]: Stat Signaling Pathway (AID 446).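 Note: ME-180 cervical cancer cells given 40 pM IL-6 alongside compound; SIE-controlled beta-lactamase reporter measured as 460/530 nm FRET emission ratio; % is set by controls: 0 for no effect and ±100 for the full control effect.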 The settings on record: ME-180 (cervical carcinoma) SIE beta-lactamase reporter, IL-6 stimulated, 5 h; at 7.69 µM (top of the series) unless noted. A digest of the protocol: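 Emission at 460 and 530 nm (excitation 405 nm) reports SIE-controlled beta-lactamase in ME-180 cells. Cells received compound with 40 pM IL-6 for 5 hrs at 37 C; data scaled between 300 pM IL-6 and 125 nM JAK-inhibitor controls.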

Assay [6] deals with Glucocorticoid receptor (Homo sapiens) (UniProt P04150). Description: GR-GFP Redistribution (AID 450;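 active = compounds whose dose series gives a full or clear partial fitted curve of increased nuclear translocation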; note: potency is the fitted concentration of half-maximal effect). The conditions noted are these: U2OS GR-GFP nuclear translocation, laser cytometry, 2 h.
Sequence of Glucocorticoid receptor (Homo sapiens) (P04150 whole entry, looked up, the tested form may be a part): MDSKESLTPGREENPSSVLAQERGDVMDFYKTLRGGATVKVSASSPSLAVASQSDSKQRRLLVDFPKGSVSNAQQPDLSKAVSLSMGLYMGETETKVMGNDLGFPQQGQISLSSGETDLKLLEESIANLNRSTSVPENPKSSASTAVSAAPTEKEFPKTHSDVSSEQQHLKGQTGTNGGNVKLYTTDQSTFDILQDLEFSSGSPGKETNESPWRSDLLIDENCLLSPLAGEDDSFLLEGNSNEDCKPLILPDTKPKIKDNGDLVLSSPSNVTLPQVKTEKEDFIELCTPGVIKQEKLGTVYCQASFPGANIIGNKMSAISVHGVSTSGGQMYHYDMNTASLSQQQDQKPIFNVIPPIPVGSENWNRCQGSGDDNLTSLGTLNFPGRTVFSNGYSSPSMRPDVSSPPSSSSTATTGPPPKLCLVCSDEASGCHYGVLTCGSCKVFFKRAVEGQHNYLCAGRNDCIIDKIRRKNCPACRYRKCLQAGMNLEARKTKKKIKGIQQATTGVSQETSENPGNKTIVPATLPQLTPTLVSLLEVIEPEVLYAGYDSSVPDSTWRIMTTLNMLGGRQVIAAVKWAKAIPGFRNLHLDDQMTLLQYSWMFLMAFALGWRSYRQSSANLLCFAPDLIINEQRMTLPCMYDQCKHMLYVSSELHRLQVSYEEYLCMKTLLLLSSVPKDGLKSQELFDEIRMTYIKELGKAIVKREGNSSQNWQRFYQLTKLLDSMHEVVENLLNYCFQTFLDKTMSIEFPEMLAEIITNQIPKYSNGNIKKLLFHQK
The target is the same in assay [7]. In words: GR-EFC Redistribution (AID 451; calls by dose curve; note: potency is the fitted concentration of half-maximal effect). The conditions noted are these: CHO-K1 GR-EFC translocation, beta-gal luminescence, 2 h. Put shortly: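 CHO-K1 cells stably expressing nuclear-localized β-gal enzyme acceptor and GR fused C-terminally to the enzyme donor fragment; ligand-driven nuclear translocation restores β-gal by complementation. Compounds titrated up to 46 uM final, 2 h at 37 °C; luminescence read.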

The target in assay [8] is Mitogen-activated protein kinase 10 (Mus musculus) (UniProt Q61831). In words: JNK3 AlphaScreen Assay (AID 530).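 Note: kinase came from lysate of stimulated human HepG2 cells; % is set by controls: 0 for no effect and ±100 for the full control effect.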 The conditions noted are these: JNK3 lysate, c-Jun phosphorylation; series mostly up to 11.4 µM. Put shortly: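 Biotinylated GST-cJun(1-79) served as substrate for JNK3 in HepG2 lysates stimulated with IL-1beta and TNF-alpha. ATP was 10 uM final, pH 7.6. Ser73 phosphorylation was quantified by AlphaScreen (680 nm excitation).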

Assay [9] has as its target 3',5'-cyclic-AMP phosphodiesterase 4B (Homo sapiens) (UniProt Q07343). In words: qHTS Assay for Inhibitors of PDE-IV (AID 607; active = well fitted activation curve with a large enough effect in the main read-out, with a control signal flat, not every such curve was filed as active; note: % of control where 0% means no effect). The conditions noted are these: HEK293 ACTOne CNG channel cells, membrane potential fluorescence; series mostly up to 22.9 µM. A digest of the protocol: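 The readout is membrane depolarisation from a cAMP-sensing CNG channel, detected with a potential dye at ex 535/em 590. Cells were HEK293-derived (endogenous PDE-IV) at 1000 cells/well, titrated up to 22.9 uM final.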
(Quantitative high-throughput screening tests each substance at several concentrations.)

Assay [10] addresses Cytochrome P450 3A4 (Homo sapiens) (UniProt P08684). In words: qHTS Assay for Inhibitors and Substrates of Cytochrome P450 3A4 (AID 884; active = well fitted curve in the direction sought with a large enough effect; an effect the other way counts as inactive or inconclusive; note: potency is the fitted concentration of half-maximal effect; nearly all actives have a fitted effect of over 50% in size). The settings on record: recombinant CYP3A4, Luciferin-PPXE luminescence; series mostly up to 57.1 µM. A digest of the protocol: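 Luminescent readout of luciferin produced by CYP3A4 (20 nM) dealkylation of Luciferin-PPXE, 25 uM (its KM). NADPH-driven reaction ran 60 min at RT after 10 min compound preincubation; data scaled to 57 uM ketoconazole as 100% inhibition.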

Assay [11] has the same target. Description: qHTS Assay for Activators of Cytochrome P450 3A4 (AID 885; active = well fitted curve in the direction sought with a large enough effect; an effect the other way counts as inactive or inconclusive; note: nearly all actives have a fitted effect of over 65% in size). The settings on record: recombinant CYP3A4, Luciferin-PPXE luminescence, 60 min; series mostly up to 11.4 µM. A digest of the protocol:
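Activators are scored by enhanced luminescence from CYP3A4 conversion of luciferin-PPXE (25uM, equal to KM) to luciferin, after 60 min at RT with an NADPH-regenerating system.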

Assay [12] has as its target Cytochrome P450 2D6 (Homo sapiens) (UniProt P10635). Description: qHTS Assay for Inhibitors and Substrates of Cytochrome P450 2D6 (AID 891; active = well fitted curve in the direction sought with a large enough effect; an effect the other way counts as inactive or inconclusive; note: potency is the fitted concentration of half-maximal effect; nearly all actives have a fitted effect of over 60% in size). The settings on record: recombinant CYP2D6, luciferin-ME EGE luminescence; series mostly up to 11.4 µM. A digest of the protocol:
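Luminescent read-out of luciferin formed by 5 nM human CYP2D6 demethylating 30 uM Luciferin-ME EGE (Km level) over 60 min at room temperature after NADPH regeneration addition. Data normalized to full inhibition by 1.43 uM quinidine.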

For assay [13], the target named is Cytochrome P450 2C19 (Homo sapiens) (UniProt P33261). Description: qHTS Assay for Inhibitors and Substrates of Cytochrome P450 2C19 (AID 899; active = well fitted curve in the direction sought with a large enough effect; an effect the other way counts as inactive or inconclusive; note: potency is the fitted concentration of half-maximal effect; nearly all actives have a fitted effect of over 60% in size). The conditions noted are these: recombinant CYP2C19, luciferin-H EGE luminescence; series mostly up to 11.4 µM. A digest of the protocol:
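In 50mM KPO4, the reaction held 5nM enzyme and KM-level (10uM) Luciferin-H EGE; it ran 60 min at 37C after NADPH regeneration and a 10 min compound preincubation. Luminescence values were scaled to 57uM ketoconazole as complete inhibition.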

Unmarked numbers belong to inactive results. Results filed as inconclusive are left out. Calls of active or inactive are those of the source. Unless noted, calls come from the whole dose curve; as a rule, active = well fitted curve in either direction with a large enough effect (not every such curve was filed as active); inconclusive = small, poorly fitted or top-dose-only effect, or another doubt; inactive = flat fitted curve, though single readings scatter.

Sequence of Cytochrome P450 3A4 (Homo sapiens) (P08684 whole entry, looked up): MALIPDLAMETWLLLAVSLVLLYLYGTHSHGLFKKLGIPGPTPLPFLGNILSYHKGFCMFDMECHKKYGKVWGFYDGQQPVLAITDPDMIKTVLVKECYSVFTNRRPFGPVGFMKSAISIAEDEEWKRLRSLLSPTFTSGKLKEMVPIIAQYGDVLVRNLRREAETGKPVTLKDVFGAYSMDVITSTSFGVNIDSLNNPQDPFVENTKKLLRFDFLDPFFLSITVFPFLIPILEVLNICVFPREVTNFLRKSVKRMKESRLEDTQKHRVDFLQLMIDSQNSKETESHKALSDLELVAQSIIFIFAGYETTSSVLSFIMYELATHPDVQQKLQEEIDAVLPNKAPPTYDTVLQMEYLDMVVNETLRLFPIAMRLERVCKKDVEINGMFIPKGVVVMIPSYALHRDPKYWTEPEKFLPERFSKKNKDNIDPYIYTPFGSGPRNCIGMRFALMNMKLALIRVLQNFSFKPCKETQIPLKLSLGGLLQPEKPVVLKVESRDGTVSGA
Sequence of 3',5'-cyclic-AMP phosphodiesterase 4B (Homo sapiens) (Q07343 whole entry, looked up): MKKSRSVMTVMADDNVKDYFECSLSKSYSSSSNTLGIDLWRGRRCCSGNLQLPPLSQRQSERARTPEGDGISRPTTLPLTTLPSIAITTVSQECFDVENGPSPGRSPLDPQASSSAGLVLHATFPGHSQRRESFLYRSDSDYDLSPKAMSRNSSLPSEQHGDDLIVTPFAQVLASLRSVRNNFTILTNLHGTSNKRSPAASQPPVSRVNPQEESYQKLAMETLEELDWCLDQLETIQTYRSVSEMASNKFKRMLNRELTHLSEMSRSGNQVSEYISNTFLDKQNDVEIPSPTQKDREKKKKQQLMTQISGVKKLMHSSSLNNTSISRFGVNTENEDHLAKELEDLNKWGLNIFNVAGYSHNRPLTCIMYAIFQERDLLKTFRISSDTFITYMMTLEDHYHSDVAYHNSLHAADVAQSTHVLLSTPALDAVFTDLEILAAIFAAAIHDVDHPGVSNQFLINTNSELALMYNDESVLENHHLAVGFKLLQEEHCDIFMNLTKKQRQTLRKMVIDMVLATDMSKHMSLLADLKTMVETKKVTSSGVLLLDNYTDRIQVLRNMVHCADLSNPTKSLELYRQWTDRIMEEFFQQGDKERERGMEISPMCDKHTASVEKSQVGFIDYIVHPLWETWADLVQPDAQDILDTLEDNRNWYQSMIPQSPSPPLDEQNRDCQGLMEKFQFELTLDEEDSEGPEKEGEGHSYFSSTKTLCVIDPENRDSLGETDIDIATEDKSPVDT
Sequence of Cytochrome P450 1A2 (Homo sapiens) (P05177 whole entry, looked up): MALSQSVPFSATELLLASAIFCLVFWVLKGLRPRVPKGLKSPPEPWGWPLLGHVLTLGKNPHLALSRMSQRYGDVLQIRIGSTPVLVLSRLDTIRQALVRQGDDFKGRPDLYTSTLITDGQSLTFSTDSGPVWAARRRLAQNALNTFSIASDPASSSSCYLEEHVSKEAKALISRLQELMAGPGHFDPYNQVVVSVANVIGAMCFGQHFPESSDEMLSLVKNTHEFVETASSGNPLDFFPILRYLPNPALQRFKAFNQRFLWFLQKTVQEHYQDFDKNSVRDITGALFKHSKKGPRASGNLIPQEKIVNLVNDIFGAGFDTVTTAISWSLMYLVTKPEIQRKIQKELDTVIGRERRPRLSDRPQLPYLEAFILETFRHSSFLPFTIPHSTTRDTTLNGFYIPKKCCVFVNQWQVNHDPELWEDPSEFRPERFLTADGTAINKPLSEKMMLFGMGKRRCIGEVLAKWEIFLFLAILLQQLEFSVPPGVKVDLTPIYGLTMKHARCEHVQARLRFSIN
Sequence of Cytochrome P450 2C19 (Homo sapiens) (P33261 whole entry, looked up): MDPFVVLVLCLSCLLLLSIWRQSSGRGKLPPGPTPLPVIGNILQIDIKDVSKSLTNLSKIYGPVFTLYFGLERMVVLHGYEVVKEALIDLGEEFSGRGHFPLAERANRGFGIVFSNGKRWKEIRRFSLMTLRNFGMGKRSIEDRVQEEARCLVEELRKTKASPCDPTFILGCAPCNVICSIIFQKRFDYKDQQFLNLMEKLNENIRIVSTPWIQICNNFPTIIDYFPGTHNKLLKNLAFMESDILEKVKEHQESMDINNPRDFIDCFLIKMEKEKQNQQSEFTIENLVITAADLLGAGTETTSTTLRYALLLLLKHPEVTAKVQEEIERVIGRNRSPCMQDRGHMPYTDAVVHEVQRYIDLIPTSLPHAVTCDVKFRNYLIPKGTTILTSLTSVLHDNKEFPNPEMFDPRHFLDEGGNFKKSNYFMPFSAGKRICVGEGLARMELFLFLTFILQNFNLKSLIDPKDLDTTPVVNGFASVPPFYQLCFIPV
Sequence of Cytochrome P450 2D6 (Homo sapiens) (P10635 whole entry, looked up): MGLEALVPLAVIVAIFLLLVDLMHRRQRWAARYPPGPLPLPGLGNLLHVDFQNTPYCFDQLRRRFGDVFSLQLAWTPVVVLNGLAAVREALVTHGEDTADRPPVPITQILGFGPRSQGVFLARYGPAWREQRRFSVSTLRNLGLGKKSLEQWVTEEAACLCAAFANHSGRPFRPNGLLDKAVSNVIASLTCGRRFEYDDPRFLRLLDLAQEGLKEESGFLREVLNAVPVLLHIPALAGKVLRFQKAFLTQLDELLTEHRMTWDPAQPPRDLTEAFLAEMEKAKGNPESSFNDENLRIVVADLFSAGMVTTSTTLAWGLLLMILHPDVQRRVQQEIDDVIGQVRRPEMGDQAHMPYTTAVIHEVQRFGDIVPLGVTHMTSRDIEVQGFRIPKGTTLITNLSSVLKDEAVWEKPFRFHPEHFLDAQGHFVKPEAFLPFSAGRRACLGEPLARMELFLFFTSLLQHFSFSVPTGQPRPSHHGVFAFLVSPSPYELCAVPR

For `CC1=C/C(=C(/c2ccc(O)c(C)c2)c2ccccc2C(=O)O)C=CC1=O`, the Potency in assay [1] is more than 11.4 µM; in assay [3], 3.16 µM (active); in assay [6] it was more than 46 µM; in assay [7] it was more than 9.22 µM; in [10], 1.58 µM (active); in assay [12] it was 1.58 µM (active). Besides, in assay [13], the Potency is 0.0032 µM (active). In addition, the activity change, negative = inhibition in [2] was 12.7%; in [4] it was -5.21%. Further, the activity, negative = inhibition in [5] was 4.74%. Moreover, the Potency entry in assay [8], in assay [9] and in assay [11] was “inactive” each time.
Turning to `Cc1cc(C(=O)CSC(=S)SC(C)(C)C)ccc1Cl`, the Potency in assay [1] was more than 11.4 µM; in assay [3], 1.58 µM (active); in [6] it was more than 46 µM; in [7], more than 9.22 µM. Besides, the activity change, negative = inhibition in assay [2] was 7.67%; in assay [4], -16.2%. Also, in assay [5], the activity, negative = inhibition is -27.2%. Further, the Potency result in assay [8], in [9] and in assay [11] was “inactive” each time.
For `CC(=O)Nc1ccc2c(c1)C(=Nc1ccc(C(=O)O)cc1)c1ccccc1-2`, the Potency is more than 11.4 µM in assay [1], 0.316 µM (active) in assay [3], more than 46 µM in assay [6] and more than 9.22 µM in assay [7]. For the same compound, the activity change, negative = inhibition in assay [2] was 2.47%; in assay [4] it was 27.4%. In addition, in assay [5], the activity, negative = inhibition was 4.14%. Besides, the Potency result in [8], in [9] and in assay [11] was “inactive” throughout.
For `COc1ccc2c(c1)Cc1cc(N=[N+]([O-])c3ccc4c(c3)Cc3cc(OC)ccc3-4)ccc1-2`, the Potency in assay [1] was more than 11.4 µM; in assay [3] it was 1.58 µM (active); in [6], more than 46 µM; in assay [7], more than 9.22 µM; in assay [10], 5.01 µM (active). Besides, the activity change, negative = inhibition is -9.92% in [2] and -17.3% in assay [4]. Besides, the activity, negative = inhibition in assay [5] is -1.13%. Besides, the Potency entry in assay [8], in assay [9] and in assay [11] was “inactive” in each case.
With `S=C(Nc1ccc2c(c1)Cc1ccccc1-2)Nc1ccc2c(c1)Cc1ccccc1-2`, the Potency in [1] is more than 11.4 µM; in assay [3], 0.2 µM (active); in assay [6], more than 46 µM; in assay [7] it was more than 9.22 µM. The activity change, negative = inhibition is -4.53% in assay [2] and 9.24% in assay [4]. In addition, the activity, negative = inhibition in assay [5] was 3.09%. The Potency result in assay [8], in assay [9] and in assay [11] was “inactive” throughout.
In the case of `CN(C)c1ccc(/C=N\NC(=O)c2cnc3ccccc3c2)cc1`, the Potency in assay [1] was more than 11.4 µM; in assay [3] it was 1.58 µM (active); in assay [6], more than 46 µM; in assay [7] it was more than 9.22 µM. Besides, the activity change, negative = inhibition in assay [2] was -12.8%; in assay [4] it was 1.4%. In assay [5], the activity, negative = inhibition was -7.11%. Moreover, the Potency entry in assay [8], in [9] and in assay [11] was “inactive” throughout.
